Laboratory results taken from PubChem BioAssay AID1159580 (chemical genetic matrix, 2015).
“And” between values parts separate entries of the source, which are not always exact repeats. Equal values may be shown once. The whole screen tested about 5,500 compounds, of which about 2,000 (36%) were called active. Inconclusive results (about 18%) are left out. No stated cut-off is given here; in the data, active means normalized growth mostly below about 0.91 (no sharp cut-off); inconclusive means no clear call, values can overlap the other calls; inactive means mostly above about 0.92. This is one part of the list.

Test: chemical genetic growth profiling, strain panel (AID 1159580);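 further: tested at 20 µM; growth read once vehicle control cultures reached saturation at 30 °C; 1 = growth at the plate median or of vehicle wells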
Settings: S. cerevisiae deletion strains, growth OD

Measured: normalized growth

CC(CCc1ccccc1)NCC(O)c1ccc(O)c(C(N)=O)c1 (stereo not given)
inactive: locus YAL013W, strain DEP1, stronger effect = lower value 1 | locus YAL021C, strain ccr4, stronger effect = lower value 1 | locus YAL026C, strain drs2, stronger effect = lower value 1.01 | locus YAL030W, strain snc1, stronger effect = lower value 0.997 | locus YAL040C, strain CLN3, stronger effect = lower value 1.01 | locus YBL061C, strain skt5, stronger effect = lower value 1.01 | locus YBR009C, strain hhf1, stronger effect = lower value 1 | locus YBR021W, strain FUR4, stronger effect = lower value 1.01 | locus YBR023C, strain chs3, stronger effect = lower value 1.01 | locus YBR171W, strain sec66, stronger effect = lower value 1.01 | locus YBR229C, strain ROT2, stronger effect = lower value 1 | locus YBR231C, strain swc5, stronger effect = lower value 1.01 | locus YBR279W, strain paf1, stronger effect = lower value 1 | locus YCL011C, strain gbp2, stronger effect = lower value 1.01 | locus YCL016C, strain dcc1, stronger effect = lower value 1.01 | locus YCL029C, strain bik1, stronger effect = lower value 1.01 | locus YCL061C, strain MRC1 (second series), stronger effect = lower value 1.01 | locus YCL061C, strain MRC1, stronger effect = lower value 0.997 | locus YCL069W, strain vba3, stronger effect = lower value 1 | locus YCR088W, strain abp1, stronger effect = lower value 1.01 | locus YDL005C, strain med2, stronger effect = lower value 1.01 | locus YDL035C, strain GPR1, stronger effect = lower value 1.01 | locus YDL040C, strain nat1, stronger effect = lower value 1.01 | locus YDL074C, strain BRE1, stronger effect = lower value 0.977 | locus YDL101C, strain DUN1, stronger effect = lower value 1 | locus YDL134C, strain PPH21, stronger effect = lower value 1.02 | locus YDL185W, strain tfp1, stronger effect = lower value 1.01 | locus YDL192W, strain arf1, stronger effect = lower value 1.01 | locus YDR001C, strain nth1, stronger effect = lower value 1.01 | locus YDR069C, strain doa4, stronger effect = lower value 1.01 | locus YDR101C, strain arx1, stronger effect = lower value 0.999 | locus YDR137W, strain rgp1, stronger effect = lower value 1.01 | locus YDR150W, strain NUM1, stronger effect = lower value 1 | locus YDR159W, strain sac3, stronger effect = lower value 1.01 | locus YDR162C, strain NBP2, stronger effect = lower value 1.02 | locus YDR195W, strain ref2 1.01 | locus YDR297W, strain sur2, stronger effect = lower value 1.01 | locus YDR318W, strain mcm21, stronger effect = lower value 1.02 | locus YDR334W, strain swr1, stronger effect = lower value 0.99 | locus YDR335W, strain msn5, stronger effect = lower value 1 | locus YDR363W, strain ESC2, stronger effect = lower value 1 | locus YDR388W, stronger effect = lower value 1.02 | locus YDR392W, strain spt3, stronger effect = lower value 1 | locus YDR502C, strain sam2, stronger effect = lower value 1.01 | locus YEL003W, strain gim4, stronger effect = lower value 0.999 | locus YEL037C, strain rad23, stronger effect = lower value 1 | locus YEL061C, strain CIN8 (second series), stronger effect = lower value 1.01 | locus YEL061C, strain CIN8, stronger effect = lower value 0.997 | locus YER002W, strain NOP16, stronger effect = lower value 1.03 | locus YER015W, strain faa2, stronger effect = lower value 0.997 | locus YER016W, strain bim1, stronger effect = lower value 1 | locus YER110C, stronger effect = lower value 1.02 | locus YER111C, strain swi4, stronger effect = lower value 1.01 | locus YER155C, strain BEM2 (second series), stronger effect = lower value 1.01 | locus YER155C, strain BEM2, stronger effect = lower value 1 | locus YER167W, strain BCK2, stronger effect = lower value 1.02 | locus YFR010W, strain ubp6, stronger effect = lower value 1 | locus YGL078C, strain dbp3, stronger effect = lower value 1.01 | locus YGL086W, strain mad1, stronger effect = lower value 1.01 | locus YGL167C, strain pmr1, stronger effect = lower value 1 | locus YGL173C, strain kem1, stronger effect = lower value 1.01 | locus YGL227W, strain vid30, stronger effect = lower value 1.02 | locus YGL240W, strain doc1, stronger effect = lower value 1 | locus YGL248W, strain PDE1, stronger effect = lower value 0.992 | locus YGL253W, strain hxk2, stronger effect = lower value 1 | locus YGR078C, strain PAC10, stronger effect = lower value 0.985 | locus YGR135W, strain pre9, stronger effect = lower value 1.05 | locus YGR252W, strain gcn5, stronger effect = lower value 0.996 | locus YHR013C, strain ard1, stronger effect = lower value 1 | locus YHR027C, strain rpn1, stronger effect = lower value 1 | locus YHR030C, strain SLT2, stronger effect = lower value 1 and 1.02 | locus YHR079C, strain IRE1 (second series), stronger effect = lower value 1.02 | locus YHR079C, strain IRE1, stronger effect = lower value 1.04 | locus YHR094C, strain hxt1, stronger effect = lower value 1.02 | locus YHR129C, strain ARP1, stronger effect = lower value 1.01 | locus YHR142W, strain chs7, stronger effect = lower value 1.02 | locus YHR200W, strain rpn10, stronger effect = lower value 1.01 | locus YIL066C, strain RNR3, stronger effect = lower value 0.995 | locus YIL073C, strain SPO22, stronger effect = lower value 1.1 | locus YIL125W, strain kgd1, stronger effect = lower value 1.01 | locus YIR030C, strain dcg1, stronger effect = lower value 1.03 | locus YJL092W, strain hpr5, stronger effect = lower value 1.01 | locus YJL095W, strain BCK1 (second series), stronger effect = lower value 1.01 | locus YJL095W, strain BCK1, stronger effect = lower value 0.981 and 1.05 | locus YJL115W, strain asf1, stronger effect = lower value 1 | locus YJL129C, strain trk1, stronger effect = lower value 1 | locus YJL134W, strain LCB3, stronger effect = lower value 1 | locus YJL154C, strain vps35, stronger effect = lower value 1 | locus YJL164C, strain tpk1, stronger effect = lower value 0.996 | locus YJL166W, strain qcr8, stronger effect = lower value 1 | locus YJL168C, strain set2, stronger effect = lower value 1.01 | locus YJL187C, strain SWE1 (second series), stronger effect = lower value 0.983 | locus YJL187C, strain SWE1, stronger effect = lower value 1.01 | locus YJR043C, strain POL32, stronger effect = lower value 0.986 | locus YJR066W, strain TOR1, stronger effect = lower value 0.977
